Reference: PubChem BioAssay AID743096 (Vanderbilt Specialized Chemistry Center, 2013)
The source made the active and inactive calls.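 Rule for the calls: active = calcium signal above 60% of the top acetylcholine response at human muscarinic M5 receptors, as a positive modulator; inactive = the rest.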

The compounds below were run against Muscarinic acetylcholine receptor M2 (Homo sapiens) (UniProt P08172) (assay: potentiation of ACh response at M2 – cell-based, human M2, selectivity assay for M5 PAM discovery project (AID 743096)). Details: CHO-K1 hM2/Gqi5, calcium flux, ACh EC20 potentiation; series mostly up to 30 µM.
Muscarinic acetylcholine receptor M2 (Homo sapiens), sequence (P08172 whole entry, looked up): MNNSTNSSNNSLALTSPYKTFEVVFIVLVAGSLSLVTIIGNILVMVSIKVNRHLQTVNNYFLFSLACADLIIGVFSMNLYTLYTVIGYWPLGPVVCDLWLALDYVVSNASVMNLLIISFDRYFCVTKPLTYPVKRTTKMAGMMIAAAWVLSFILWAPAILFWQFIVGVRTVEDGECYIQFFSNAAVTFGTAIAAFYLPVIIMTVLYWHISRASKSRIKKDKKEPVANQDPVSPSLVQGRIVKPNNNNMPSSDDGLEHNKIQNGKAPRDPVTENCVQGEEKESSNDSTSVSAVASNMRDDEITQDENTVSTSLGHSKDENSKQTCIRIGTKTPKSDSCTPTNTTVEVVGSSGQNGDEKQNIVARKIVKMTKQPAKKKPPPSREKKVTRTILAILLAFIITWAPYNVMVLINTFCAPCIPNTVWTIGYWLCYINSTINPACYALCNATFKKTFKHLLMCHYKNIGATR

**Q.** Which outcome does the source give for `CCN(Cc1ccccc1)C(=O)C1CCN(S(=O)(=O)c2ccc3c(c2)OCCO3)CC1` here?
**A.** inactive

**Q.** How did the outcome turn out when `CCN(Cc1ccccc1C(F)(F)F)C(=O)C1CCN(S(=O)(=O)c2ccc3[nH]ncc3c2)CC1` was run?
**A.** inactive

**Q.** Which outcome does the source give for `CCN(Cc1ccccc1)C(=O)C1CCN(S(=O)(=O)c2ccc(OC)cc2)CC1` here?
**A.** inactive

**Q.** Which outcome does the source give for `CCN(Cc1ccccc1Cl)C(=O)C1CCN(S(=O)(=O)c2ccc3[nH]ncc3c2)CC1` here?
**A.** inactive

**Q.** How did the outcome turn out when `CCN(C(=O)C1CCN(S(=O)(=O)c2ccc(OC)cc2)CC1)[C@H](C)c1ccccc1` was run?
**A.** inactive

**Q.** With `CCN(C(=O)C1CCN(S(=O)(=O)c2ccc3[nH]ncc3c2)CC1)[C@H](C)c1ccccc1` as the compound, how does the outcome read?
**A.** inactive
